This is a sample that favours compounds with a hit; in the whole collection about 4.7% have one here.
TRHR agonist-1 = activates the human TRH receptor; P34981; TRHR cells, calcium flux fluo-8, FDSS agonist mode; activation, % at 2 µM; actives 0.18% (n = 360,000); AID 493084; note: 0% is about no effect
Target sequence (P34981 whole entry, looked up): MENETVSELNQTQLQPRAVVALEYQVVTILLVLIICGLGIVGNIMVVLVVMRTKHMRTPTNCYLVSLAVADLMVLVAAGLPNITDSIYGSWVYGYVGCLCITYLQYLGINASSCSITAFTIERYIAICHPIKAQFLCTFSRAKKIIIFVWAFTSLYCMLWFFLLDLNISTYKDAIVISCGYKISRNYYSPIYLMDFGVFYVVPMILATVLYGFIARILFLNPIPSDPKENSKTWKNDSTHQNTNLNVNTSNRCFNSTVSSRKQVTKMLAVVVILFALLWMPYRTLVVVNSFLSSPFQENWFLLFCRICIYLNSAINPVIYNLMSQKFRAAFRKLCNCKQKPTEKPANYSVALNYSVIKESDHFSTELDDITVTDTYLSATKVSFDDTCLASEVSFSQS
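Steps: seed TRHR cells overnight; add fluo-8 no-wash Ca dye, RT 30 min–1.5 h; record 10 s baseline; pin-transfer compounds; monitor fluorescence 1 cycle/s for the agonist window. Calcium increases flag candidate agonists.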
TRHR enhancer-1 = allosteric enhancers of human TRH receptor; P34981; TRHR cells, fluo-8 calcium fluorescence, EC20 TRH enhancement; enhancement, % at 2 µM; actives 0.66% (n = 360,000); AID 493056; in the data active = enhancement above about 30%; note: 0% is about no effect
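Enhancer read-out: after compound pinning and an initial kinetic agonist-mode read, an EC20 of TRH (10 nM final) was injected and fluo-8 calcium signal (Ex 480/Em 530) followed at 1 s/cycle for 100 cycles in TRHR-expressing cells.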
D1 PAM = potentiators of human D1 dopamine receptor; P21728; HEK293 TREx D1 cells, calcium flux, dopamine EC20 potentiation; potentiation, % at 10 µM; actives 0.036% (n = 360,000); AID 504651; in the data active = potentiation above about 30%; note: 0% is about no effect
D1 antag = antagonists of human D1 dopamine receptor | HEK293 TREx D1 cells, calcium flux, dopamine EC80; hits give low values | activity change, negative = inhibition, % at 10 µM | actives 3.2% (n = 360,000) | AID 504652 | P21728; in the data active = activity change below about -30%; note: % is set by controls: 0 for no effect and ±100 for the full control effect
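Inducible Hek293 Trex D1 cells (tetracycline, overnight, 30 C). Calcium dye 30–90 min RT. Antagonist mode: EC80 dopamine added after 180 s compound read.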
D1 agonist = activates the human D1 dopamine receptor. P21728. HEK293 T-REx D1 cells, calcium flux, agonist mode. activation, % at 2 µM. actives 1% (n = 360,000). AID 504660; note: 0% is about no effect
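Tetracycline-induced HEK293 TREx D1 cells, force-coupled to calcium signalling, were dye-loaded with a no-wash calcium kit. Compound was pin-added after a 10 s baseline. Fluorescence was read kinetically at 1 cycle/s for 180 s, with calcium rises flagged as agonism.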
TRHR enhancer-2 = human TRH receptor allosteric enhancement confirmation; shares compounds with TRHR enhancer-1; TRH receptor cell assay, enhancer confirmation qHTS; activity change, negative = inhibition, % at 46.1 µM; 970 tested, under 10 active; active = well fitted curve in the direction sought with a large enough effect; an effect the other way counts as inactive or inconclusive;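 note: compound effect scored on response to added TRH at EC20 of 10 nM; 0% is about no effect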
TRHR agonist-2 = human TRH receptor agonism confirmation. shares compounds with TRHR enhancer-1. TRHR-expressing cells, agonist activation read-out. Potency, µM (highest dose often 46.1 µM), for inactives: at the highest dose activation, most hits filed as activators. actives 8% (n = 970). AID 493078; active = well fitted curve in the direction sought with a large enough effect; an effect the other way counts as inactive or inconclusive; note: potency is the fitted concentration of half-maximal effect; 0% is about no effect; nearly all actives have a fitted effect of over 75% in size
Starred values were filed as active, the others as inactive. Cut-off read from the data, not from the text of the source, unless noted: active = activation above about 30%; inactive = the rest.

What do the screens show for `COc1cc(NS(=O)(=O)c2cnc(N)nc2)cc(OC)c1`?
TRHR agonist-1: 0; TRHR enhancer-1: 6; D1 PAM: -2; D1 antag: 11; D1 agonist: 1

How did Cc1ccc(-c2c(C)sc3nc[nH]c(=O)c23)cc1C do in these assays?
TRHR agonist-1: -1; TRHR enhancer-1: 47*; D1 PAM: -21; D1 antag: -35*; D1 agonist: 2; TRHR enhancer-2: 0; TRHR agonist-2: 1%

Results for CC(C)Oc1ccc(CNC(=O)C2=Cc3ccccc3OC2)cc1 ?
TRHR agonist-1: 0; TRHR enhancer-1: 3; D1 PAM: 3; D1 antag: -1; D1 agonist: 9

What do the screens show for `Cc1noc(C)c1CSc1nnc2sc3ccccc3n12`?
TRHR agonist-1: 0; TRHR enhancer-1: 43*; D1 PAM: 13; D1 antag: 23; D1 agonist: 3; TRHR enhancer-2: -5; TRHR agonist-2: 1%

How did COc1ccc(Br)cc1Cn1nnc(C(=O)Nc2ccc(C)cc2C)c1N do in these assays?
TRHR agonist-1: 1; TRHR enhancer-1: 14; D1 PAM: 0; D1 antag: 11; D1 agonist: 5

What do the screens show for `COc1ccc([N+](=O)[O-])cc1NC(=O)Nc1ccc(OC)c(OC)c1`?
TRHR agonist-1: 0; TRHR enhancer-1: 1; D1 PAM: -7; D1 agonist: -1

How did Oc1c(C=Nc2ccccc2)sc2ccccc12 do in these assays?
TRHR agonist-1: 0; TRHR enhancer-1: 3; D1 PAM: 0; D1 antag: 0; D1 agonist: 1

What do the screens show for `COc1ccc2oc(=O)c(C(=O)NC3CCCCCC3)cc2c1`?
TRHR agonist-1: 0; TRHR enhancer-1: 51*; D1 PAM: 0; D1 antag: 5; D1 agonist: 0; TRHR enhancer-2: -2; TRHR agonist-2: -1%

What do the screens show for `[2H]C([2H])(CCOS(N)(=O)=O)c1ccccc1`?
TRHR agonist-1: 0; TRHR enhancer-1: 44*; D1 PAM: -1; D1 antag: 5; D1 agonist: 1; TRHR enhancer-2: 2; TRHR agonist-2: inconclusive

How did C[N+]1(CCCCCCC(=O)/C=N/O)CCCCCC1 do in these assays?
TRHR agonist-1: 2; TRHR enhancer-1: 43*; D1 PAM: -7; D1 antag: 3; D1 agonist: 2; TRHR enhancer-2: -1; TRHR agonist-2: -1%

Results for C=C(C)c1cccc(C(C)(C)NC(=O)Nc2cc(C)ccn2)c1 ?
TRHR agonist-1: 0; TRHR enhancer-1: 46*; D1 PAM: -1; D1 antag: -2; D1 agonist: 5; TRHR enhancer-2: -12; TRHR agonist-2: -1%

How did COc1ccc(C(=O)Nc2ccccc2C(=O)NC(C(=O)NCc2ccco2)C(C)C)cc1 (stereo not drawn) do in these assays?
TRHR agonist-1: 0; TRHR enhancer-1: 48*; D1 PAM: -2; D1 antag: -12; D1 agonist: 1; TRHR enhancer-2: 0; TRHR agonist-2: 0%

How did CC1Cc2ccccc2N1C(=O)CSc1nnc2sc3ccccc3n12 (stereo not drawn) do in these assays?
TRHR agonist-1: 0; TRHR enhancer-1: 63*; D1 PAM: 2; D1 antag: -3; D1 agonist: 0; TRHR enhancer-2: 1; TRHR agonist-2: -1%

How did O=[N+]([O-])c1c(NCCO)cc(N2CCN(Cc3ccc4c(c3)OCO4)CC2)c2nonc12 do in these assays?
TRHR agonist-1: 0; TRHR enhancer-1: -9; D1 PAM: -4; D1 antag: 6; D1 agonist: 0

How did O=C(Cn1cnc2ccccc2c1=O)c1ccccc1 do in these assays?
TRHR agonist-1: 1; TRHR enhancer-1: -4; D1 PAM: 1; D1 antag: -7; D1 agonist: 1

Results for CCOc1ccccc1C(=O)Nc1ccc(C(=O)c2ccccc2)cc1 ?
TRHR agonist-1: -2; TRHR enhancer-1: -11; D1 PAM: -5; D1 antag: -13; D1 agonist: 9

What do the screens show for `COC(=O)Cn1c(SCCOc2ccccc2Cl)nc2ccccc21`?
TRHR agonist-1: 0; TRHR enhancer-1: 2; D1 PAM: -2; D1 antag: -15; D1 agonist: 5

What do the screens show for `CCOC(=O)c1scc(-c2ccccc2)c1S(=O)(=O)N1CCN(c2ccccc2OC)CC1`?
TRHR agonist-1: 0; TRHR enhancer-1: -10; D1 PAM: -6; D1 antag: -10; D1 agonist: 1

How did O=c1ccc2cc3c4c(c2o1)CCCN4CCC3 do in these assays?
TRHR agonist-1: 47*; TRHR enhancer-1: -5; D1 PAM: -3; D1 antag: -20; D1 agonist: 75*; TRHR enhancer-2: inconclusive; TRHR agonist-2: 21µM*

How did Cn1c(-c2ccc3ccccc3n2)nc2cnccc21 do in these assays?
TRHR agonist-1: -1; TRHR enhancer-1: 54*; D1 PAM: -5; D1 antag: 9; D1 agonist: 2; TRHR enhancer-2: inconclusive; TRHR agonist-2: 0%

How did COc1ccccc1C1(O)CCN(C(=O)c2cccs2)CC1 do in these assays?
TRHR agonist-1: 0; TRHR enhancer-1: 46*; D1 PAM: -5; D1 antag: -3; D1 agonist: 0; TRHR enhancer-2: -3; TRHR agonist-2: 1%

What do the screens show for `N#CN1CCC(NS(=O)(=O)c2ccc(F)cc2)C1` (stereo not drawn)?
TRHR agonist-1: 1; TRHR enhancer-1: 0; D1 PAM: 2; D1 antag: -6; D1 agonist: 0

Results for CC(C)Oc1ccc(/C=C(/NC(=O)c2ccccc2)C(=O)NCCC(=O)O)cc1 ?
TRHR agonist-1: 0; TRHR enhancer-1: 47*; D1 PAM: -1; D1 antag: -16; D1 agonist: 1; TRHR enhancer-2: -2; TRHR agonist-2: 0%

What do the screens show for `CC(=O)c1ccc(NC(=O)CCc2c(C)nn(-c3ccc4nncn4n3)c2C)cc1`?
TRHR agonist-1: 0; TRHR enhancer-1: 2; D1 PAM: -4; D1 antag: -11; D1 agonist: 2

What do the screens show for `COc1ccc(/C(C)=N/NC(=O)CNC(=O)c2ccco2)cc1`?
TRHR agonist-1: 0; TRHR enhancer-1: 46*; D1 PAM: 3; D1 antag: 15; D1 agonist: -1; TRHR enhancer-2: -2; TRHR agonist-2: 1%

Compound activity (PubChem BioAssay)
